In PubChem BioAssay (Tox21):
Several values for one entry are separate records, joined by “and”; a condition that tells them apart may be missing. Equal entries are not always repeated. Results filed as inconclusive are left out. A call without a number means that no potency is given here. A number with no mark means an inactive call. Activity calls are given as the source filed them. Unless noted, calls come from the whole dose curve; as a rule, active = well fitted curve in the direction sought with a large enough effect in the repeat runs; inconclusive = weak or mixed curves; inactive = no such curve, though single readings can be large; an effect the other way counts as inactive or inconclusive.

Experiments:
[1] = qHTS assay to identify small molecule agonists of the RXR signaling pathway - cell viability counter screen (AID 1159529); note: nearly all actives have a fitted effect of over 50% in size; note: potency is the fitted concentration of half-maximal effect;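 for activity change, negative = cytotoxicity: HEK 293T cells carrying an RXR-alpha UAS beta-lactamase reporter; series mostly up to about 77 µM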
How it was run: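 RXR-alpha-UAS-bla HEK 293T cells in medium with 2% charcoal-stripped FBS were preincubated 5 hr, then exposed to compounds for 16 hr at 37 C. Viability was read as CellTiter-Glo luminescence after 30 min at room temperature.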

[2] = qHTS assay to identify small molecule antagonists of the retinoid acid receptor (RAR) signaling pathway - cell viability counter screen (AID 1159551); note: nearly all actives have a fitted effect of over 35% in size
How it was run: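 Following overnight attachment, C3RL4 reporter cells received DMSO-dissolved compounds and then retinol (1 uM final). Six hours later at 37 C, ATP content was measured by CellTiter-Glo luminescence.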

[3] = qHTS assay to identify small molecule antagonists of the estrogen related receptor (ERR) signaling pathway from Tox21 library - cell viability counter screen (AID 1224834); note: nearly all actives have a fitted effect of over 30% in size; note: potency is the fitted concentration of half-maximal effect
How it was run: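 Viability readout (CellTiter-Fluor fluorescence, 30 min at 37 C) multiplexed with the ERR assay; cells treated 17.5 h at 37 C with compounds delivered in DMSO.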

[4] = molecular target: Luciferin 4-monooxygenase (Photinus pyralis) (UniProt P08659); experiment: qHTS assay to identify small molecule inhibitors of firefly luciferase (AID 1224835); note: series mostly up to about 120 µM; nearly all actives have a fitted effect of over 25% in size
How it was run: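 Inhibition of purified Photinus luciferase is measured by luminescence. Substrate levels (D-luciferin, ATP) sit at their KM values. Each compound is tested in a concentration series.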

[5] = qHTS assay to identify small molecule agonists of the constitutive androstane receptor (CAR) signaling pathway - cell viability counter screen (AID 1224836); note: series mostly up to about 92 µM; nearly all actives have a fitted effect of over 45% in size
How it was run: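 HepG2 cells stably carrying hCAR and a CYP2B6-2.2kb reporter were plated 4 h, then given compounds at 15 concentrations plus PK11195 (final 0.75 uM). After 23 h at 37 C, viability was read by CellTiter-Fluor fluorescence.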

[6] = qHTS assay to identify small molecule antagonists of the constitutive androstane receptor (CAR) signaling pathway - cell viability counter screen (AID 1224837); note: series mostly up to about 92 µM; nearly all actives have a fitted effect of over 45% in size
How it was run: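 Fluorescence from CellTiter-Fluor served as the viability signal. Human hepatoma HepG2 cells stably bearing hCAR and CYP2B6-2.2kb received compound plus CITCO (50 nM final) for 23 hr.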

[7] = molecular target: Nuclear receptor subfamily 1 group I member 3 (Homo sapiens) (UniProt Q14994); experiment: qHTS assay to identify small molecule agonists of the constitutive androstane receptor (CAR) signaling pathway (AID 1224839);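 note: HepG2 cells stably carrying human CAR and a CYP2B6 luciferase reporter; series mostly up to about 92 µM; nearly all actives have a fitted effect of over 15% in size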
How it was run: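 HepG2 cells stably expressing hCAR and a CYP2B6-2.2kb luciferase reporter were treated with compounds at 15 concentrations plus 0.75 uM PK11195 (final) for 24 h at 37 C; luminescence was read after ONE-Glo addition.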

[8] = qHTS assay to identify small molecule antagonists of the estrogen related receptor signaling pathway with the pleiotropic PPARgamma coactivator (PGC) from Tox21 10K library - cell viability counter screen (AID 1224840; active = well fitted cell-killing curve with a large enough effect in the repeat runs, not every such curve was filed as active; note: nearly all actives have a fitted effect of over 40% in size)
How it was run: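 Compounds in DMSO, alongside positive and negative controls, were pinned onto PGC/ERR cells (2,000 per well). Exposure lasted 17.5 hours at 37 C, followed by a 30-minute CellTiter-Fluor incubation and fluorescence reading.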

[9] = molecular target: Thyrotropin receptor (Homo sapiens) (UniProt P16473); experiment: qHTS assay to identify small molecule agonists of the thyroid stimulating hormone receptor (TSHR) signaling pathway (AID 1224843; calls by dose curve; note: nearly all actives have a fitted effect of over 45% in size; note: potency is the fitted concentration of half-maximal effect)
How it was run: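 HEK293 cells stably bearing the thyrotropin receptor were plated at 800 cells/well and challenged with compound (30 min, RT). Accumulated cAMP was quantified via cAMP-d2 competing for cryptate-tagged antibody.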

[10] = qHTS assay to identify small molecule agonists of the hypoxia (HIF-1) signaling pathway - cell viability counter screen (AID 1224844; calls by dose curve; note: nearly all actives have a fitted effect of over 50% in size)
How it was run: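 Luminescent ATP content (CellTiter-Glo, 30 min, room temperature) served as the viability measure in HRE-bla ME-180 cells exposed to compounds for 17 hrs in low-serum medium (0.5% dialyzed FBS).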

[11] = qHTS assay to identify small molecule antagonists of the retinoic acid receptor (RAR) signaling pathway (AID 1159552; note: potency is the fitted concentration of half-maximal effect; nearly all actives have a fitted effect of over 50% in size)
How it was run: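 RARE-luc C3RL4 cells; cpds + 1 uM (final) retinol, 6 hr, 37 C/5% CO2; luciferase reagent, 30 min RT, luminescence readout. Inhibitors of retinol-driven signal scored.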

[12] = qHTS assay to identify small molecule antagonists of the estrogen related receptor (ERR) signaling pathway - cell viability counter screen (AID 1224818);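 note: series mostly up to about 46 µM; viability measured after 17.5 h of compound exposure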
How it was run: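 Here, ERR cells are plated at 2,000 cells per well, allowed 6 h to attach, and treated with compounds in DMSO for 17.5 h at 37 C. CellTiter-Fluor is then added and fluorescence read after 30 min.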

[13] = qHTS assay to identify small molecule antagonists of the estrogen related receptor (ERR) signaling pathway (AID 1224819; note: potency is the fitted concentration of half-maximal effect; nearly all actives have a fitted effect of over 50% in size)
How it was run: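 LOPAC library screened for antagonism as reduced One-Glo luminescence in ERR reporter cells (2,000/well). Compounds were added after 6 h pre-incubation and left 18 h at 37C; reading followed a 30 min room-temperature reagent step.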

[14] = qHTS assay to identify small molecule agonists of the estrogen related receptor (ERR) signaling pathway (AID 1224820)
How it was run: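 Quantitative HTS of the LOPAC library used NTP ERR reporter cells treated 18 h at 37 C. Signal is luminescence after One-Glo addition and a 30 min room-temperature incubation.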

[15] = qHTS assay to identify small molecule agonists of the estrogen related receptor signaling pathway with the pleiotropic PPARgamma coactivator (PGC) (AID 1224823)
How it was run: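 Cell-based luciferase assay in the NTP-supplied PGC/ERR line, 2,000 cells/well; 18 h compound exposure at 37 C, luminescence after One-Glo.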

[16] = qHTS assay to identify small molecule antagonists of the estrogen related receptor signaling pathway with the pleiotropic PPARgamma coactivator (PGC) from Tox21 10K library (AID 1224841; call rule not given here; note: potency is the fitted concentration of half-maximal effect)
How it was run: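 Compound exposure ran 18 hours at 37 C in PGC/ERR cells (2,000/well) that had first rested 6 hours in a 37 C/5% CO2 incubator. Luciferase activity was then detected with One-Glo after a 30-minute room-temperature step.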

[17] = qHTS assay to identify small molecule agonists of the estrogen related receptor signaling pathway with the pleiotropic PPARgamma coactivator (PGC) from Tox21 10K library (AID 1224842); note: nearly all actives have a fitted effect of over 15% in size
How it was run: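 Luminescence from One-Glo (30 min, room temperature) measured after PGC/ERR cells had 18 h at 37 C with pinned compound (23 nL in DMSO). Cells had been seeded at 2,000 per well and pre-incubated 6 h.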

[18] = molecular target: Nuclear receptor subfamily 1 group I member 3 (Homo sapiens) (UniProt Q14994); experiment: qHTS assay to identify small molecule antagonists of the constitutive androstane receptor (CAR) signaling pathway (AID 1224838); note: nearly all actives have a fitted effect of over 40% in size; note: potency is the fitted concentration of half-maximal effect
How it was run: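 Quantitative HTS in double-stable HepG2-CYP2B6-hCAR cells. After 4 h plating, cells get compound (15 concentrations) and CITCO at 50 nM final, incubate 24 h at 37 C, then ONE-Glo luminescence is read.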

Luciferin 4-monooxygenase (Photinus pyralis), sequence (P08659 whole entry, looked up): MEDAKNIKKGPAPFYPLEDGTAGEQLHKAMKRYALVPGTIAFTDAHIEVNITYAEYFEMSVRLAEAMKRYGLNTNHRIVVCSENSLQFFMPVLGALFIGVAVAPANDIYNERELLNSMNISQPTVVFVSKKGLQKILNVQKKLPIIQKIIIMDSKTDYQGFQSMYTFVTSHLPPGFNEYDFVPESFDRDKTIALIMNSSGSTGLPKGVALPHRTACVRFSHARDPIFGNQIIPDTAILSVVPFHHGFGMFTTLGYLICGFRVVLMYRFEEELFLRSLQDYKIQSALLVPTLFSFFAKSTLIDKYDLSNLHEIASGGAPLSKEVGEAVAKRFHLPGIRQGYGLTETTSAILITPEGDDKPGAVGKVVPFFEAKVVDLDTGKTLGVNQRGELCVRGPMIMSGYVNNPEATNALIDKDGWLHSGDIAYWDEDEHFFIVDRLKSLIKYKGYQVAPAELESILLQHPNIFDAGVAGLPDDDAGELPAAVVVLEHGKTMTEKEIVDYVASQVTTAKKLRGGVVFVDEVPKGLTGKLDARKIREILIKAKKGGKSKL
Thyrotropin receptor (Homo sapiens), sequence (P16473 whole entry, looked up): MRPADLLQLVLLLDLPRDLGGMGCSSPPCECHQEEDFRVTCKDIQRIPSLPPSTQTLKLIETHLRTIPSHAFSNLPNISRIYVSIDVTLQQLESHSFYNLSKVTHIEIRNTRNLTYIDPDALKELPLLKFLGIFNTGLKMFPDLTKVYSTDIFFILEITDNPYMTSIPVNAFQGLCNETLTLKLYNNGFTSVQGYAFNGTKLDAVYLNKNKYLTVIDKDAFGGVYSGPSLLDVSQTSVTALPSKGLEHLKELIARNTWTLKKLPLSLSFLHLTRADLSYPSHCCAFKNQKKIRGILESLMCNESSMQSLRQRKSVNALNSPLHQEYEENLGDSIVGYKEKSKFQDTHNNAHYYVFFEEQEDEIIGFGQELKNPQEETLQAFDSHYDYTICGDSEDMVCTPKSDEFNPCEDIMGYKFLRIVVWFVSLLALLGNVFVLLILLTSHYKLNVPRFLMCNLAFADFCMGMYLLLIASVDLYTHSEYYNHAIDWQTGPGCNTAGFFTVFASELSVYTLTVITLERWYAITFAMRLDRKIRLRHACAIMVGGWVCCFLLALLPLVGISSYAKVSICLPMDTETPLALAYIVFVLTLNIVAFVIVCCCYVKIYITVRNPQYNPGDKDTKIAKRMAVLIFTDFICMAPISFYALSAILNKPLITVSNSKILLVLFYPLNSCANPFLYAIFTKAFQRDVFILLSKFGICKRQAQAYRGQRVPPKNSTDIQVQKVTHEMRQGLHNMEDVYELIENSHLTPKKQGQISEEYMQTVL
Nuclear receptor subfamily 1 group I member 3 (Homo sapiens), sequence (Q14994 whole entry, looked up): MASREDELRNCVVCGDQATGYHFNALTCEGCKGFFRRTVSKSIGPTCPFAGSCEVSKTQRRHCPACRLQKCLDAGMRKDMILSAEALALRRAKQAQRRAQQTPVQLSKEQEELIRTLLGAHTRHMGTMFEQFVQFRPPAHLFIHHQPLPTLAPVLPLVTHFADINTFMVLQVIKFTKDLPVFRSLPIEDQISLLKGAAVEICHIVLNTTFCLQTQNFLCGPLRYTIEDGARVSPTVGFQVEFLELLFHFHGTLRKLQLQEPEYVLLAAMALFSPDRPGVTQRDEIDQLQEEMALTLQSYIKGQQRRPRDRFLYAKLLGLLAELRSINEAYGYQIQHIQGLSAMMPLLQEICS

In the case of `OC1CCCc2ccccc21` (stereo not drawn), the Potency [1] is reported as “inactive”, the Potency [2] is reported as “inactive” and the Potency [3] is reported as “inactive”. The Potency [4] was “inactive”, the Potency [5] was “inactive” and the Potency [6] was “inactive”. For the same molecule, the Potency [7] was “inactive”, the Potency [8] was “inactive” and the Potency [9] was “inactive”. For the same molecule, the Potency [10] was “inactive”.
In the case of `CC(=O)[C@H]1CC[C@H]2[C@@H]3CCC4=CC(=O)CC[C@]4(C)[C@H]3CC[C@]12C`, the Potency [1] is reported as 38.7 µM (active) and 43.6 µM (active), the Potency [11] is reported as 48.3 µM (active) and 30.6 µM (active) and the outcome [12] is reported as “inactive”. For the same molecule, the Potency [13] was 11.9 µM (active), the outcome [14] was “inactive” and the outcome [15] was “inactive”. The Potency [3] was 30.5 µM (active) and 30.6 µM (active), the Potency [4] was “inactive” and the Potency [6] was “inactive”. For the same molecule, the Potency [16] was 27.1 µM (active) and 13.7 µM (active), the Potency [17] was “inactive” and the Potency [9] was “inactive”. For the same molecule, the Potency [10] was “inactive”.
With `CC1=CCC(=C(C)C)CC1` the Potency [1] was “inactive”, the Potency [2] was “inactive” and the Potency [3] was “inactive”. For the same molecule, the Potency [5] was “inactive”, the Potency [6] was “inactive” and the Potency [18] was “inactive”. For the same molecule, the Potency [7] was “inactive”, the Potency [8] was “inactive” and the Potency [10] was “inactive”.
In the case of `CCCC1CCC(=O)CC1`, the Potency [1] is reported as “inactive”, the Potency [2] is reported as “inactive” and the Potency [4] is reported as “inactive”. For the same molecule, the Potency [5] was “inactive”, the Potency [6] was “inactive” and the Potency [18] was “inactive”. The Potency [7] was “inactive”, the Potency [8] was “inactive” and the Potency [10] was “inactive”.
With `COc1cccc(OC)c1C(=O)O` the Potency [1] was “inactive”, the Potency [2] was “inactive” and the Potency [3] was “inactive”. The Potency [4] was “inactive”, the Potency [5] was “inactive” and the Potency [6] was “inactive”. For the same molecule, the Potency [18] was “inactive”, the Potency [7] was “inactive” and the Potency [8] was “inactive”. For the same molecule, the Potency [9] was “inactive” and the Potency [10] was “inactive”.
In the case of `C[Si](Cl)(c1ccccc1)c1ccccc1`, the Potency [1] is reported as “inactive”, the Potency [2] is reported as “inactive” and the Potency [3] is reported as “inactive”. The Potency [4] was “inactive”, the Potency [5] was “inactive” and the Potency [6] was “inactive”. For the same molecule, the Potency [18] was “inactive”, the Potency [16] was “inactive” and the Potency [17] was “inactive”. The Potency [9] was “inactive” and the Potency [10] was “inactive”.
In the case of `CCCCCCCCCCCCOC(=O)c1ccc(O)cc1`, the Potency [1] is reported as “inactive”, the Potency [2] is reported as “inactive” and the Potency [4] is reported as “inactive”. The Potency [5] was “inactive”, the Potency [6] was “inactive” and the Potency [18] was “inactive”. For the same molecule, the Potency [7] was “inactive” and the Potency [10] was “inactive”.
With `CN(C)[C@@H](CCOc1cccc2ccccc12)c1ccccc1` the Potency [1] was 21.3 µM (active), the Potency [11] was 29.8 µM (active) and the Potency [6] was “inactive”. The Potency [18] was “inactive”, the Potency [7] was “inactive” and the Potency [16] was “inactive”. The Potency [17] was “inactive” and the Potency [9] was 33.5 µM (active).
For `CN1CCN(Cc2cc(-c3ccc4[nH]c(=O)oc4c3)co2)[C@@H](c2ccc(F)cc2)C1`, the Potency [1] was “inactive”, the Potency [2] was “inactive” and the Potency [3] was 23.4 µM (active). For the same molecule, the Potency [4] was “inactive”, the Potency [18] was “inactive” and the Potency [7] was “inactive”. The Potency [9] was 13.2 µM (active).
With `O=C(O)CN(CCN(CC(=O)O)CC(=O)O)CC(=O)O` the activity change, negative = cytotoxicity [1] was -6.94% [at 2.72 µM], the activity change, negative = cytotoxicity [2] was 1.05% [at 3.27 µM] and the Potency [18] was 1.94 µM (active). The activation [7] was -0.673% [at 3.27 µM], the activation [9] was -1.34% [at 3.27 µM] and the activity change, negative = cytotoxicity [10] was -5.67% [at 2.72 µM].
In the case of `CN(C)C(=O)COC(=O)Cc1ccc(OC(=O)c2ccc(N=C(N)N)cc2)cc1`, the Potency [1] is reported as “inactive”, the Potency [2] is reported as “inactive” and the Potency [3] is reported as “inactive”. For the same molecule, the Potency [4] was “inactive”, the Potency [5] was “inactive” and the Potency [6] was “inactive”. The Potency [8] was “inactive”, the Potency [16] was “inactive” and the Potency [17] was “inactive”. The Potency [9] was “inactive” and the Potency [10] was “inactive”.
